High-throughput results (PubChem BioAssay)
Only some compounds are listed: those with a hit (about 2.7% of all), similar ones and a draw of the others.
Integrin act MD = activates integrin-mediated alleviation for muscular dystrophy. alpha7betagal myoblasts, beta-gal FDG fluorescence, 48 h. Potency, µM (top dose mostly 38.3 µM), for inactives: at the highest dose activation, most hits filed as activators. 350,000 tested, 0.064% active. AID 624291;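 note: 100% = response of the positive control SU9516; nearly all actives have a fitted effect of over 60% in size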
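Alpha7betagal+/- myoblasts (passage 13) were plated 16-24 hr, then exposed to compounds (1:260 dilution of DMSO stock) for 48 hours at 37C. After MPER lysis, β-galactosidase reporter activity was read as FDG fluorescence (ex 480/em 540) after 30 minutes.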
GLP1R ag = activates the human GLP-1 receptor; 380,000 tested, 0.007% active; HEK293 GLP-1R CRE-luciferase, luminescence, 4-6 h; cells express a hypersensitive GLP-1R form; P43220; AID 624172; Potency, µM (titrated, usually from 45.6 µM), without a hit: at the top dose activation, actives largely listed as activators; note: % of control where 0% means no effect
Target sequence (P43220 whole entry, looked up): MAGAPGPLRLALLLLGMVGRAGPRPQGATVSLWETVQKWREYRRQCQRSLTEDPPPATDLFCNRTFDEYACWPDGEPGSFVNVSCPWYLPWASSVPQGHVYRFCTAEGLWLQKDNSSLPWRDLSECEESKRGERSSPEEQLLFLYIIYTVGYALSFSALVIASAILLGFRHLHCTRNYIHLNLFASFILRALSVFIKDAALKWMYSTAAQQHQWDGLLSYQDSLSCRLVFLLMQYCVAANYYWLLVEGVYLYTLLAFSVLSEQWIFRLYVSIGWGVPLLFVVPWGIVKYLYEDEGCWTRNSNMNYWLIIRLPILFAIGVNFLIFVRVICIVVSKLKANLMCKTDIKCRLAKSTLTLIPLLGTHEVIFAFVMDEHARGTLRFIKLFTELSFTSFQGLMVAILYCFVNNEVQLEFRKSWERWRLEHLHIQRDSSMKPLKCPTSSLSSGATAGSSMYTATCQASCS
BRCA1 expr up = activators of BRCA1 expression | MCF7-BRCA1-FFLuc reporter, luminescence, 48 h; response scale: scaled: vehicle 0%, 10 µM genistein 100% | Potency, µM (series often up to 46.1 µM), for inactives: at the top dose activation, actives largely listed as activators | 380,000 tested, 1.1% active | AID 624202; note: nearly all actives have a fitted effect of over 80% in size
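Luminescence from a BRCA1-driven firefly luciferase in MCF7 cells was the read-out, taken 15 min after substrate addition following 48 h compound exposure at 37 °C. Data were normalized to a 10 microM genistein control and DMSO vehicle.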
HEK293 tox = cytotoxic in the GLP-1 receptor inverse agonist counter-screen; HEK293 cAMP-luciferase reporter cells, luminescence, 24 h; Potency, µM (top dose mostly 38.3 µM), inactives show top-dose activity change, negative = inhibition, actives largely listed as inhibitors; 410,000 tested, 0.13% active; AID 624418;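 note: loss of luciferase light is scored as toxicity; % is set by controls: 0 for no effect and ±100 for the full control effect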
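A 23 nL compound transfer followed 12 hours of cell culture at 37 deg C; exposure then lasted 24 hr. Luciferase assay detection reagent was dispensed and plates read for luminescence after a 12 min room-temperature wait.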
GLP1R inv ag = inverse agonists of human GLP-1 receptor. 410,000 tested, 1.6% active. P43220. Potency, µM (series often up to 38.3 µM), without a hit: at the highest dose activity change, negative = inhibition, actives largely listed as inhibitors. HEK293 GLP-1R CRE-luciferase, luminescence, 24 h; GLP-1R form is constitutively active; note: % is set by controls: 0 for no effect and ±100 for the full control effect; nearly all actives have a fitted effect of over 55% in size
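Using stably transfected HEK293 (constitutively active GLP-1R, cAMP-luciferase reporter), compounds were incubated 24 hr and luciferase measured by luminescence.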
* hit, by the source's call; ? = inconclusive; nt = no result shown; [ ] = dose if it differs, or a comment. Calls come from the whole dose curve; as a rule, active = well fitted curve in the direction sought with a large enough effect; inconclusive = small, poorly fitted or top-dose-only effect, or another doubt; inactive = no such curve, though single readings can be large; an effect the other way counts as inactive or inconclusive. Potency is the fitted concentration of half-maximal effect.

SMILES	Integrin act MD	GLP1R ag	BRCA1 expr up	HEK293 tox	GLP1R inv ag
O=C(Nc1ccc(Cl)cc1Cl)c1cc(S(=O)(=O)N2CCN(c3ccccc3F)CC2)ccc1F	nt	nt	nt	1%	-6%
Clc1ccc(-c2nnc(-c3ccc4ccccc4c3)o2)cc1	5%	1%	2µM*	0%	16%
CC(C)(C)NC(=O)N1CCN(c2nc3ccc(Cl)cc3s2)CC1	-31%	5%	10µM*	0%	?
COC(=O)c1ccc2nc(-c3cccc(N)c3)cn2c1	23%	-5%	-68%	-4%	5.6µM*
O=C(NC(=O)c1ccccc1)Nc1ccccc1	3%	-3%	19%	-1%	?
Cc1ccc(SCC(=O)Nc2ccccc2C(=O)O)cc1	-1%	-26%	4.5µM*	-18%	7%
CO/N=C(/C(=O)N[C@@H]1C(=O)N2C(C(=O)[O-])=C(C[n+]3ccn4ncccc43)CS[C@H]12)c1nsc(N)n1	nt	-5%	nt	nt	nt
CC(Oc1cccc(Cl)c1)C(=O)Nc1ccccc1N1CCCCC1 (configuration not stated)	-16%	6%	-52%	0%	?
COc1ccc(C(=O)OCCc2ccc(O)cc2)cc1	23%	14%	5µM*	5%	44%
COc1cccc(OCc2cc(C(=O)N(Cc3ccccc3)CC3CC3)no2)c1	-4%	9%	-1%	-4%	8.9µM*
COc1ccc(CCNC(=O)C2CCC(C(C)(C)C)CC2)cc1OC (configuration not stated)	-1%	12%	-3%	-14%	10µM*
Clc1cccc(-c2nc3ccccn3c2Nc2ccc3c(c2)OCCO3)c1	nt	nt	nt	-6%	6.3µM*
Fc1ccc(Oc2nc(-c3ccccn3)nc3ccccc23)cc1	-37%	12%	-37%	?	2.8µM*
Cc1ccc(-c2ccc([C@H]3[C@H]4C=CC[C@@H](C)[C@@H]4C(=O)N3Cc3ccccc3)c(F)c2)cc1	1%	2%	-15%	39%	-28%
Cc1cccc(C(=O)NCC(c2ccco2)S(=O)(=O)c2cccs2)c1 (configuration not stated)	nt	nt	nt	-3%	12%
CC1CCCC/C1=N/Nc1ccc([N+](=O)[O-])cc1[N+](=O)[O-] (configuration not stated)	-4%	6%	-11%	7%	10%
COc1ccc(Nc2nc3ccc(OC)cc3s2)cc1	6%	8%	7.9µM*	-7%	?
Cc1cc(NC(=O)COc2ccccc2)cc(-c2nc3ccccc3o2)c1O	nt	-1%	21%	7%	1%
CCN(CC)C(=O)Cn1c(SCC(=O)Nc2ccc(C)c(C)c2)nc2ccccc21	nt	nt	nt	0%	-27%
O=C(/C=C/Nc1ccc(F)cc1Br)c1ccccc1	18%	-41%	-46%	58%	?
CN1CCC(N(C)S(=O)(=O)c2ccc(NC(=O)COc3ccc(F)cc3Cl)cc2)CC1	-52%	3%	-6%	2%	10µM*
CCc1nnc(NC(=O)CSc2nnc(CNc3ccc(C)cc3)n2C)s1	0%	0%	-9%	17%	-9%
Cc1c(C(=O)Nc2ccccc2)cnn1-c1ccccc1	-2%	1%	?	-25%	?
CN(CC(O)COc1ccc2ccccc2c1)C1CCCCC1 (configuration not stated)	-54%	0%	-17%	-20%	8.9µM*
CC(NC(=O)c1ccco1)C(=O)Nc1nccs1 (configuration not stated)	0%	-7%	-8%	11%	3%
SMILES	Integrin act MD	GLP1R ag	BRCA1 expr up	HEK293 tox	GLP1R inv ag
O=C(Cn1nnc(-c2ccccc2F)n1)Nc1ccc2c(c1)OCCO2	4%	10%	8.9µM*	1%	-2%
COc1c(C(O)CC(C)C)ccc2c1C(=O)OCc1cc(C)cc(O)c1O2 (configuration not stated)	-21%	-5%	-36%	-1%	11µM*
Cc1ccc(N2C(=O)c3ccccc3NC2c2ccccc2O)cc1 (configuration not stated)	0%	-5%	1.6µM*	21%	?
CCOc1ccc(C(=O)Nc2cccc(-c3ccc(N4CCOCC4)nn3)c2)cc1OCC	6%	4%	11µM*	3%	-5%
CC(Oc1cccc(Cl)c1)C(=O)Nc1nc(-c2ccccn2)cs1 (configuration not stated)	-67%	1%	-82%	?	5µM*
Cc1ccc(NC(=O)c2oc3ccc(S(=O)(=O)N(C)C4CCCCC4)cc3c2C)cc1Cl	nt	nt	nt	-10%	1%
CC(=O)c1cnc2c(-c3cccc(Br)c3)cnn2c1C	15%	5%	8.9µM*	-6%	7%
COc1ccc(CNC(=O)/C=C/c2ccc(S(=O)(=O)N3CCOCC3)cc2)cc1	6%	3%	-28%	5%	-1%
CN(C)C(=O)c1ccc(NC(=O)c2cncc(Br)c2)cc1	13%	-9%	11µM*	-1%	-5%
Cc1ccc(/C(=C\CN2CCCC2)c2cccc(/C=C/C(=O)O)n2)cc1	nt	-3%	nt	nt	nt
CCOC(=O)c1sc(N)c(C(=O)Nc2ccccc2)c1C	10%	-1%	13µM*	-8%	-10%
COc1ccc(N2CCN(c3ncnc4scc(-c5ccccc5)c34)CC2)cc1	5%	12%	-73%	-7%	6.3µM*
CCOC(=O)c1cc(-c2ccc(F)cc2)n(CCC(=O)NCc2ccccc2OC)c1C	nt	nt	nt	7%	?
Cc1ccc(C(=O)c2cc(O)c(O)c([N+](=O)[O-])c2)cc1	nt	-3%	nt	nt	nt
Cc1ccc(-n2ncc3c(N(CC(C)C)CC(C)C)ncnc32)c(C)c1	nt	nt	nt	1%	2.8µM*
Cc1ccc(NC(=O)CC(C)S(=O)(=O)c2ccc3c(c2)NC(=O)CO3)cc1Cl (configuration not stated)	nt	nt	nt	-5%	-22%
COc1cc2c(NC3CCN(C)CC3)nc(N3CCCN(C)CC3)nc2cc1OCCN(C)C	nt	nt	-7%	nt	nt
Cc1ccc(CCNC(=O)c2ccc3c(c2)N(Cc2ccc(F)cc2)CCS3)cc1	nt	nt	nt	0%	-25%
Cc1ccc(C(=O)Cc2cc3ccccc3oc2=O)c(C)c1	-6%	12%	4µM*	1%	2%
CCOC(=O)c1c(-c2ccc(-c3ccccc3)cc2)csc1NC(=O)CNCCN(C)C	-75%	0%	-78%	-6%	10µM*
CCCCN(C)C(=O)CSc1nc2ccccc2nc1Cc1ccc(C)cc1	nt	nt	0%	-20%	11µM*
CCCCc1nc2cc(C(=O)N3CCC(O)CC3)ccc2o1	15%	-1%	3.5µM*	-1%	?
C[n+]1ccnc2cc(Cl)ccc21	nt	nt	-79%	nt	nt
CCC(O)(CC)C(=O)N(Nc1ccc(C)cc1)c1ccc(C)cc1	14%	8%	-3%	-1%	8.9µM*
